Screening data deposited in PubChem BioAssay by National Center for Advancing Translational Sciences (NCATS).
G9a block: qHTS Assay for Inhibitors of Histone Lysine Methyltransferase G9a; Histone-lysine N-methyltransferase EHMT2 (Homo sapiens), Q96KQ7; G9a H3K9 monomethylation, AlphaScreen, 2 h; AID 504332, 2011; hit rate 8.8% among 350,000; Potency, µM (doses to about 102 µM), for the others: at the top dose activity, negative = inhibition, usual class: inhibitors; further: on the % scale 0 is the no-effect control and ±100 the full control effect; nearly all actives have a fitted effect of over 75% in size
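G9a (20 nM) was preincubated 15 min with compound, then reacted 2 h at room temperature with 500 nM biotin-H3K9 peptide and 20 µM SAM. Monomethyl-H3K9 detected by AlphaScreen using anti-H3K9me1 antibody.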
JMJD2A Tudor: qHTS Assay for Inhibitors of JMJD2A-Tudor Domain | AlphaScreen JMJD2A-Tudor / H3K4me3 peptide binding | Potency, µM (top dose mostly 114 µM), for inactives: at the top dose activity change, negative = inhibition, actives largely listed as inhibitors | hit rate 4.4% among 390,000; further: on the % scale 0 is the no-effect control and ±100 the full control effect; nearly all actives have a fitted effect of over 50% in size
BAZ2B inh: qHTS Assay for Inhibitors of BAZ2B | Bromodomain adjacent to zinc finger domain protein 2B (Homo sapiens), Q9UIF8 | AlphaScreen BAZ2B-H3K14Ac peptide displacement | Potency, µM (top dose mostly 114 µM), without a hit: at the top dose activity change, negative = inhibition, actives largely listed as inhibitors | hit rate 4.4% among 360,000 | AID 504333, 2011; further: on the % scale 0 is the no-effect control and ±100 the full control effect; nearly all actives have a fitted effect of over 60% in size
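Inhibition is scored as reduced AlphaScreen emission. The BAZ2B/b-H3(5-23)K14Ac complex (50 nM each) in PBS pH 7.4, 0.01% Tween-20 meets compound (up to 110 uM) for 30 min at RT before bead addition.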
Sfp inh: qHTS Assay for Inhibitors of Bacillus subtilis Sfp phosphopantetheinyl transferase (PPTase). Potency, µM, for the others: largest response in the series, negative = inhibition, actives largely listed as inhibitors. AID 1490, 2009. hit rate 3.5% among 310,000. 4'-phosphopantetheinyl transferase ffp (Bacillus subtilis), Q9F4F7. Biochemical Sfp PPTase activity, qHTS;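 further: the enzyme is Sfp with the accession as filed and its product quenches rhodamine fluorescence; 0% = enzyme reaction without inhibitor and -100% = no enzyme wells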
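After 15 min at room temperature with compound, 15 nM Sfp received 5 uM rhodamine-CoA plus 12.5 uM BHQ-2-ybbR (50 mM Hepes pH 7.6, 10 mM MgCl2). Rate came from the fluorescence difference over 30 min, ex 525/em 598 nm.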
HP1b binding inh: HTS for Inhibitors of HP1-beta Chromodomain Interactions with Methylated Histone Tails; hit rate 0.56% among 390,000; AlphaScreen HP1-beta / biotin-H3K9me3 peptide binding; Potency, µM (highest dose often 114 µM), inactives show at the highest dose activity change, negative = inhibition, hits mostly inhibitors; further: nearly all actives have a fitted effect of over 70% in size
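HP1-beta protein (50 nM final) preincubated 30 min at room temperature with biotinylated H3(1-18)K9me3 peptide (50 nM) in PBS pH 7.4, 0.01% Tween-20, then compound added for 30 min. AlphaScreen streptavidin donor/nickel chelate acceptor beads (10 ug/mL final), 30 min dark, luminescence read.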
PLK1 PBD block: qHTS for Inhibitors of PLK1-PDB (polo-like kinase 1 - polo-box domain): Primary Screen; Potency, µM, inactives show max response, negative = inhibition, usual class: inhibitors; Plk1 PBD binding of FITC phosphopeptide, fluorescence polarization; Serine/threonine-protein kinase PLK1 (Homo sapiens), P53350; hit rate 2.8% among 360,000; further: series mostly up to about 57 µM; on the % scale 0 is the no-effect control and ±100 the full control effect; nearly all actives have a fitted effect of over 65% in size
An asterisk follows results filed as active; ? = inconclusive; · = no result shown; ! = not confirmed by another sample; [ ] = dose if it differs, or a comment. Hits are enriched below; roughly 12% of the tested compounds scored in any of these assays. The call rests on the fitted dose curve; in most records, active means well fitted curve in the direction sought with a large enough effect; inconclusive means small, poorly fitted or top-dose-only effect, or another doubt; inactive means no such curve, though single readings can be large; an effect the other way counts as inactive or inconclusive. Potency means the concentration at half of the fitted maximal effect.

SMILES	G9a block	JMJD2A Tudor	BAZ2B inh	Sfp inh	HP1b binding inh	PLK1 PBD block
COc1cc2c(OC(C)=O)c3c(c(-c4ccc5c(c4)OCO5)c2cc1OC)C(=O)OC3	-10%[59 µM]	89µM*!	-5%	-11%	?	-5%
COCCNCc1ccccc1	20%[59 µM]	?	-2%	13%	-9%	30µM*
CCCC[n+]1c(-c2ccc(Cl)cc2Cl)csc1Nc1ccccc1	11µM*	71µM*	13µM*	-2%	?	-7%
CNC(=S)N(CCc1c(C)[nH]c2ccc(OC)cc12)Cc1ccco1	50µM*	?	?	12%	-6%	-21%
CCOC(=O)c1c(-c2ccc(C)s2)csc1N	?	?	?	11µM*	?	5.3µM*
CCOC(=O)CCCCN(Cc1ccccc1F)S(=O)(=O)c1ccc(F)c(C(=O)Nc2cc(Cl)cc(Cl)c2)c1	33%[59 µM]	-12%	11%	·	30%	·
CCn1c(=S)sc2c(=O)n(-c3ccccc3)c(SC)nc21	45µM*	-23%	-7%	?	-11%	-10%
O=S(=O)(CS(=O)(=O)Oc1ccccc1)Oc1ccccc1	·	-10%	·	·	?	21µM*
COc1ccc([C@H]2[C@H](C(=O)OC(C)(C)C)N3N=Cc4ccccc4C3C23C(=O)c2ccccc2C3=O)c(OC)c1 (stereo partly specified)	?	?	?	-9%	-16%	-25%
O=C(c1ccc2c(c1)N(Cc1ccccc1Cl)C(=O)c1ccccc1S2)N1CCCC1	-26%[59 µM]	-23%	-17%	·	10%	·
Cc1onc(-c2ccccc2)c1-c1n[nH]c(=S)n1-c1ccccc1	·	63µM*	·	·	-21%	0%
COc1ccc(OC)c(NC(=O)C2CC(/C=C/c3ccccc3)=NO2)c1 (stereo unspecified)	0%[2.33 µM]	-9%	-3%	1%	16%	7%
CC1CC2(CCCCC2)N2C(=O)C(=O)c3cccc1c32 (stereo unspecified)	71µM*	?	?	6%	?	-29%
COC(=O)[C@@H](N)Cc1ccc(O)c(O)c1	3%[59 µM]	-10%	5%	56µM*	15%	-10%
S=C(NCCCN1CCOCC1)Nc1ccc(N2CCOCC2)cc1	?	-3%	-7%	-8%	37%	-1%
O=C(N=C1SC2CS(=O)(=O)CC2N1c1cccc(Cl)c1Cl)C1CCCO1 (stereo unspecified)	?	4%	-4%	6%	20%	-9%
CN(C)c1ccc(C(C(=O)NCc2ccccc2)N(Cc2cccnc2)C(=O)c2snc(C(N)=O)c2N)cc1 (stereo unspecified)	50µM*	?	?	15%	5%	0%
Cc1ccc(C)c(OCCN2CCOCC2)c1	?	10%	-16%	7%	37%	6%
COc1ccc2nc(N(Cc3cccnc3)C(=O)COc3ccccc3)sc2c1	-1%[59 µM]	-8%	-8%	·	15%	·
O=C(O)/C=C/C(=O)Nc1ccc(Cl)c(C(=O)O)c1	?	-15%	?	-2%	33%	6%
Cc1cccc(-c2nc3c(s2)CCc2onc(-c4ccc(Br)cc4)c2-3)c1	?	-27%	-23%	4%	12%	-13%
CN(C)c1ccc(-c2cc(NCc3cccnc3)ncn2)cc1	·	·	·	-3%	·	·
COc1ccccc1/C=C1\SC(=S)N(N2C(=O)CCCC2=O)C1=O	20µM*	?	?	1%	?	0%
N#Cc1c(-c2ccccc2)nc2n1CCS2	7%	-24%	-8%	13%	19%	-22%
CN(C)c1ccc(Nc2ncnc3c2c(-c2ccccc2)cn3-c2cccc(Cl)c2)cc1	8.9µM*	13µM*	4.5µM*	·	?	·
SMILES	G9a block	JMJD2A Tudor	BAZ2B inh	Sfp inh	HP1b binding inh	PLK1 PBD block
COc1ccc(-c2c[n+]3c4n2CCCCC4=C(c2ccc(Br)cc2)C3)cc1	8.9µM*	56µM*	40µM*	45µM*	-13%	-8%
COc1cc(CO)ccc1OCc1nnnn1-c1ccc(C)cc1	-4%	-21%	-1%	14%	-4%	17µM*
Cc1ccc2oc(C(=O)Nc3sc4c(c3C(=O)NCc3ccccc3)CCCC4)cc(=O)c2c1	-10%[59 µM]	-18%	-3%	·	-1%	·
CC1(C)CC(=O)C2=C(C1)N=c1s/c(=C/c3ccc(F)c(F)c3)c(=O)n1C2c1ccc(F)cc1 (stereo unspecified)	-9%[59 µM]	-20%	1%	13%	-2%	-12%
COc1cccc(NC2=Nc3cccc4cccc2c34)c1	?	45µM*	40µM*	7%	-36%	13%
c1ccc(C2CCC(N3CCN(c4ccccc4)CC3)CC2)cc1 (stereo unspecified)	56µM*	?	?	2%	2%	-13%
Cn1c(=O)c2c(ncn2CC(=O)OCC(=O)Nc2cccc(C#N)c2)n(C)c1=O	·	·	·	·	·	-8%
O=C(CN1c2cccc3cccc(c23)S1(=O)=O)Nc1ccc(S(=O)(=O)N2CCOCC2)cc1	7.9µM*	-25%	-39%	?	2%	-13%
C=CCC1(O)C=CCC2C3C4C(OC(C)(C)C)C2C1C34 (stereo unspecified)	·	·	·	4%	·	·
COc1ccc(S(=O)(=O)NCC(c2ccc(C)cc2)N2CCN(C)CC2)cc1 (stereo unspecified)	?	-21%	-4%	·	5%	-16%
CCOc1ccc(CN2CCc3nc(Nc4ccc(OC)cc4OC)ncc3C2)cc1	?	50µM*	-37%	·	-36%	·
Cc1nn(-c2ccccc2)c(C)c1/C=N/N1CCN(c2ccccc2)CC1	?	20µM*	?	3%	-13%	-2%
Cc1nnc2ccc(-c3cccc(NS(=O)(=O)c4ccccc4[N+](=O)[O-])c3)nn12	50µM*	2%	-34%	·	28%	-6%
O=C(CSc1nc2c([nH]c3ccccc32)c(=O)n1-c1ccccc1)Nc1ccc2c(c1)OCO2	-1%[59 µM]	-13%	-7%	·	19%[57 µM]	·
Cc1cc(SCC(=O)c2ccc(O)c(O)c2)nc2ccccc12	10µM*	?	18µM*	-9%	?	-22%
COC(=O)[C@@]1(Cc2ccc(F)cc2)[C@H]2c3cc(C(=O)N4CCCC4)n(CCF)c3C[C@H]2CN1C(=O)c1ccccc1	·	·	·	-5%	·	-15%
